From PubChem BioAssay AID623868 (Vanderbilt High Throughput Screening Facility, 2012) come the findings set out here.

The campaign covered roughly 2,100 compounds. About 760 (36%) were called active. These entries were drawn from the full list. A number with no mark means an inactive call.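 Rule for the calls: active = thallium-flux fluorescence traces judged by eye to show enhanced or reduced glutamate response, manual score 1 or -1, so both directions (some results past the limit were not filed as active); inactive = the rest, including fluorescent or raised-baseline compounds.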

This assay can be described thus: non-GIRK thallium flux modulation in mGlu8 cells, confirmation, counter-screen for GIRK activator project, cell-based, HEK-293 rmGlu8, no GIRK (AID 623868).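 Note: extra codes mark interference with 3 for fluorescent and 4 for baseline rise.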 The note with it: thallium flux fluorescence, at 10 µM, actives lie on both sides, codes: 1 enhancer, -1 blocker, 0 none, thallium stimulus containing EC20 glutamate.
As for `O=C(O)CCC(=O)NC1CCCCCCC1`, the manual score is 0.
For the compound `Cc1ccc(C(=O)N/N=C(/CC(=O)c2cccs2)C(F)(F)F)cc1`, the manual score was 1 (active).
`O=C(Nc1nnc(-c2ccccc2Cl)o1)c1ccc(S(=O)(=O)N2CCCCCC2)cc1`: the manual score was 1 (active).
Take `CCCCN(CCCC)c1nc2ccccc2nc1C(C#N)C(=O)NCCCOC` (stereo not drawn): the manual score is 3.
In the case of `CCc1c(O)nc(SCC(=O)Nc2ccc(OC)cc2)n(C2CCCCC2)c1=O` it was 0; in that of `Cc1ccc(C)c2[nH]c(=O)c(CN(CCN3CCCC3)C(=O)Nc3ccc(F)cc3)cc12`, 0; in that of `CC(C)(C)C(=O)Nc1nc2c(s1)COc1ccccc1-2`, -0.5.
For the compound `CCCCN(Cc1ccccc1)S(=O)(=O)c1ccc2[nH]c(=O)oc2c1`, the manual score was 0.
On to `CCCCCCCCc1nc(=S)[nH][nH]1`, for which the manual score is 1 (active).
Consider `O=C(/C=C/c1ccccc1)c1cc(Br)ccc(=O)c1O`, for which the manual score was 1 (active).
With `CCN(CC)CCN1C(=O)c2oc3ccccc3c(=O)c2C1c1ccc(F)cc1` (stereo not drawn), the manual score was 0.
With `CCCCOc1ccc(C(=O)OC2CC(C)N(C)CC2C)cc1` (stereo not drawn) the figure was 0; with `O=C(N/N=C1\CCCc2ccccc21)c1ccc([N+](=O)[O-])cc1`, 1 (active); with `Fc1ccc2nc(Nc3nc4c(F)cccc4s3)sc2c1`, 1 (active).
Consider `CCCC(=O)n1nc(-c2ccccc2)nc1N`, for which the manual score is 0.
For `COc1ccc2nc(/N=C/c3c(C)[nH]n(-c4ccc(C)cc4)c3=O)sc2c1`, the manual score was 1 (active).
For `COC(=O)CSC1=NS(=O)(=O)c2ccccc21`, the manual score is 0.
Consider `Cc1cc(=O)n2[nH]c(C)c(-c3ccccc3)c2n1`, for which the manual score is -0.5.
With `O=C(Nc1nc(=O)c2ccccc2s1)c1ccccc1`, the manual score was 1 (active).
As for `O=C(O)c1ccccc1C(=O)Nc1ccc(-c2csc(-c3ccccc3)n2)cc1`, the manual score is 0.
On to `CCn1c(NC(=O)Nc2cccc(C)c2C)cc2sccc21`, for which the manual score was 0.
With `Cc1cc(C(=O)CSc2n[nH]c(N)n2)c(C)n1-c1cc(F)ccc1F`, the manual score was 0.
With `CCOC(=O)c1c(C)oc2ccc(O)c(CN3CCCCC3)c12` the figure was 0.
As to `O=C(CN1C(=O)/C(=C/c2ccccc2F)Oc2ccccc21)N1CCN(c2ccccn2)CC1`, the manual score is 0.
`CC(C)CC(=O)Nc1cccc2c1C(=O)N(c1ccccc1)C2=O`: the manual score is -1 (active).
Turning to `COC(=O)c1c(NC(=O)Cc2cccs2)sc(C(=O)NC2CCCCC2)c1C`, the manual score was 0.
On to `Cc1sc2nc(C(C)C)nc(SCC(=O)N3c4ccccc4CC3C)c2c1C` (stereo not drawn), for which the manual score was 1 (active).
Regarding `COc1ccc(S(=O)(=O)NCCC(=O)NC2CCCCCCC2)cc1`, the manual score is 0.
On to `CCc1cc2cccc(C)c2nc1SCC(=O)c1ccc(NC(C)=O)cc1`, for which the manual score is 1 (active).
For `CSc1nc(Sc2ccccc2)c2ccccc2n1`, the manual score is 0.
Regarding `CNC(=S)N/N=C(\C)c1ccc(C)c(C)c1`, the manual score is 0.5.
Turning to `CCc1ccc2c(c1)C1(NN=C(c3cccc4ccccc34)S1)C(=O)N2` (stereo not drawn), the manual score is 0.
In the case of `Cc1ccccc1NC(=S)c1nc2ccccc2[nH]1`, the manual score was 1 (active).
In the case of `CN1C(=O)C2(C(C#N)=C(N)N(c3cc(Cl)cc(Cl)c3)C3=C2C(=O)CCC3)c2ccccc21` (stereo not drawn) it was -1 (active); in that of `CC(=O)Nc1ccc(NC(=O)CSc2nccn2Cc2ccccc2)cc1`, 0; in that of `CN(C)CCCOc1nc2c(c(=O)n(C)c(=O)n2C)n1C`, 1.5.
With `Cc1cccc(OCC(O)CN2C(C)(C)CC(O)CC2(C)C)c1` (stereo not drawn), the manual score was 0.
`Cn1c(CNc2nc3ccccc3n2CCN2CCCCC2)nc2ccccc21`: the manual score is 0.
In the case of `COC(=O)C(NC(=O)COc1ccccc1)(Nc1nc2c(s1)CCCC2)C(F)(F)F` (stereo not drawn), the manual score was 0.
In the case of `CCN(CC)c1ccc2cc(C=O)c(=O)oc2c1` it was 3; in that of `Cc1cccc(NC(=S)NNC(=O)c2csc3c2CCC(C)C3)c1` (stereo not drawn), 1 (active); in that of `COc1ccccc1-c1ccc(NC2CCCC2)nn1`, -1 (active).
Turning to `S=C1CCSc2ccc(Cl)cc2N1`, the manual score is 1 (active).
For the compound `CCc1ccc2c(c1)c(N=NC1=NC(=O)CS1)c(O)n2C`, the manual score is 1 (active).
For `Cn1c(-c2ccc(-c3ccccc3)cc2)c[nH]c1=S`, the manual score was 0.
On to `N=c1c(C(=O)NCc2ccco2)cc2c(=O)n3ccccc3nc2n1CCc1ccccc1`, for which the manual score is 0.
Regarding `CCOC(=O)C(C(=O)OCC)c1cc(Br)c2noc3c2c1C(=O)c1ccccc1-3`, the manual score was 3.
With `O=C(Cn1c(=O)[nH]c2ccsc2c1=O)NC1CCCCCC1` the figure was 0; with `CCCCCCc1cc2cc(C(=O)NC)c(=N)oc2cc1O`, 3.
With `CCc1ccc(NC(=S)NNC(=O)c2ccccc2OC(F)F)cc1` the figure was 1 (active).
In the case of `c1csc(CCNc2ncnc3sc4c(c23)CCC4)c1`, the manual score was -1 (active).
For the compound `Cc1ccc(NC2=NC(=S)N(CC#N)C23CCCCC3)cc1`, the manual score is 1 (active).
Take `Cc1ccc(N(C(=O)CCC(=O)Nc2cc(C)on2)C(C(=O)NC2CCCC2)c2cccs2)cc1` (stereo not drawn): the manual score is 0.
Regarding `CC(C)OC(=O)CC12CN3CN(C1)CC(CC(=O)OC(C)C)(C3)C2=O`, the manual score is 0.
`O=C(Nc1nc(-c2ccccn2)cs1)c1ccc(Br)s1`: the manual score is 1 (active).
On to `N#CC1=C(N)SC(N)=C(C#N)C1c1c(Cl)cccc1Cl`, for which the manual score is -1 (active).
On to `Oc1cccc(NC(=S)Nc2ccc(SC(F)F)cc2)c1`, for which the manual score is 0.
As to `COC(=O)c1cc(=O)n(CCc2ccc(OC)cc2)c(=Nc2ccc(F)c(Cl)c2)s1`, the manual score was 0.
For `SC(COCc1ccccc1)CN1CCN(Cc2ccc3c(c2)OCO3)CC1` (stereo not drawn), the manual score was 0.
Turning to `COc1c2occc2c(OC)c2c(=O)cc(C(F)(F)F)oc12`, the manual score was 0.
With `CC1CCCCN1Cc1nc2c(c(=O)n(C)c(=O)n2C)n1CCc1ccccc1` (stereo not drawn) the figure was 0; with `O=C(Nc1nnc(-c2ccc3c(c2)CCCC3)o1)C1COc2ccccc2O1` (stereo not drawn), 1 (active).
Take `COC(=O)c1c(NC(=O)CSc2nnc(-c3cccnc3)n2Cc2ccco2)sc(C)c1C`: the manual score is -1 (active).
`COc1ccc(C(=O)N2C(=S)NC(=O)/C2=C\c2ccc(C)cc2)cc1`: the manual score is 0.5.
Regarding `CCOc1ccc(C(=O)NC(=S)N(Cc2ccccc2)Cc2ccccc2)cc1`, the manual score is 1 (active).
In the case of `Cc1nc(C)c(C(=O)Nc2ccc(Oc3ccccc3)cc2)o1` it was 0.
In the case of `COc1ccc(/C=C2\SC(=O)NC2=S)cc1OC`, the manual score is 1 (active).
For the compound `CCOc1cc(-c2noc(-c3cccnc3)n2)ccc1OC`, the manual score is 0.
For the compound `Cc1csc(NC(=S)Nc2cccc(Cl)c2)n1`, the manual score was 1 (active).
On to `O=[N+]([O-])c1ccc(/C=N/NC(=S)Nc2ccccc2F)o1`, for which the manual score is 1 (active).
With `COC(=O)c1ccc(NC(=O)C23CC4CC(C2)CC(n2cncn2)(C4)C3)cc1`, the manual score is 0.
On to `CCOc1ccccc1NC(=O)CSc1nnc(-c2ccco2)n1Cc1ccco1`, for which the manual score was -1 (active).
Turning to `O=C(NC(Nc1nc2ccc([N+](=O)[O-])cc2s1)(C(F)(F)F)C(F)(F)F)c1ccccc1Cl`, the manual score was 1 (active).
Regarding `O=C(NC(=S)Nc1ccccc1N1CCCC1)c1ccccc1[N+](=O)[O-]`, the manual score is 1 (active).
As to `COc1cc(OC)c2nc(C)c3c(c2c1)N(c1ccc(O)cc1)CC3`, the manual score was 0.
`CCCCN1C(=O)c2ccccc2C1C(=O)NC1CCCC1` (stereo not drawn): the manual score was 0.
With `COc1ccc(NC(=O)NC(C)c2ccncc2)cc1OC` (stereo not drawn), the manual score was 0.
Turning to `CC(C)CNC(=S)Nc1ccc(Oc2ccccc2)cc1`, the manual score is 0.
`Cn1c(NC(=O)Cc2ccc(F)cc2)cc(=O)n(C)c1=O`: the manual score is 0.
Take `C=CCN(CC=C)C(=S)NC(=O)c1ccc([N+](=O)[O-])cc1`: the manual score was 1 (active).
In the case of `COc1cc(NC(=O)c2ccc(C)cc2)c(OC)cc1NC(=O)CN1CCCCC1`, the manual score is 0.
Take `O=C(Nc1ccccc1)c1ccccc1NS(=O)(=O)c1ccc(Cl)s1`: the manual score was 0.5.
Take `CCCCOC(=O)c1ccc(NC(=S)NC(=O)c2c(Cl)cnn2CC)cc1`: the manual score is 1 (active).
For the compound `COC(=O)c1cccc(NC(=S)Nc2cccc(Cl)c2Cl)c1`, the manual score is 1 (active).
Take `CC(C)CNC(=S)NC(=O)c1ccc(Cl)cc1Cl`: the manual score is 1 (active).
As for `CC(C)(C)c1csc(NC(=O)c2ccc3nccnc3c2)n1`, the manual score is 0.
In the case of `COc1cc(OC)c(NC(=O)CCNC(=O)Cn2cnc3ccccc3c2=O)cc1Cl`, the manual score is 0.
In the case of `COc1ccc(CN(CCC#N)C(=S)NC(=O)c2ccccc2)cc1` it was 1 (active).
Regarding `CCOC(=O)CSc1nnc(-c2ccccc2OC)o1`, the manual score was -1 (active).
`O=C(Cc1ccccc1)N/N=C/c1cccn1-c1ccc([N+](=O)[O-])cc1`: the manual score was 0.
On to `Cc1sc2ncnc(SCc3ccco3)c2c1C`, for which the manual score is 0.
Consider `CCc1ccc(/C=C/C(=O)c2cc(Br)ccc(=O)c2O)cc1`, for which the manual score was 1 (active).
Consider `Fc1ccc(NC(=S)NCc2ccccc2Cl)cc1`, for which the manual score is 0.
On to `O=C(Nc1ccc(O)c(-c2nc3ccccc3s2)c1)C1=COCCO1`, for which the manual score was 0.
For the compound `Cc1[nH]n(-c2ccc(F)cc2)c(=O)c1/C=N/c1sc2c(c1C#N)CCCC2`, the manual score was 3.
Take `Cc1cc(Cl)ccc1OCC(=O)Nc1ccccc1N1CCOCC1`: the manual score was 0.
With `CCOC(=O)C1=C(c2ccccc2)NC(SC)=C(C#N)C1c1ccco1` (stereo not drawn), the manual score was 0.
In the case of `COC(=O)c1ccc(C(=O)OC)c(NC(=O)CSc2nc(-c3ccco3)cc(C(F)(F)F)n2)c1` it was 0; in that of `Cc1cccc(N2C(N)=NC(N)=NC23CCCCC3)c1`, 0.
For the compound `CC(=O)c1cccc(NC(=O)C2CCCN2S(=O)(=O)c2cccc3cccnc23)c1` (stereo not drawn), the manual score is 0.
For `Fc1cccc2sc(Nc3nc4cc5c(cc4s3)OCO5)nc12`, the manual score was 0.
In the case of `C/C(CC(=O)NCC(C)C)=N\NC(=O)COc1cc(C)c(Br)cc1Br` it was 0; in that of `CC1(C)NC(=O)NC2(C)NC(=O)NC(C)(C)C12` (stereo not drawn), 0.
With `O=C(COc1ccccc1)NC(=S)N1CCc2ccccc21`, the manual score was 1 (active).
Turning to `CCCCCNC(=O)c1ccc2c(=O)[nH]c3c(C(=O)NCC4CCCO4)sc(=S)n3c2c1` (stereo not drawn), the manual score was -1 (active).
Regarding `Cc1ccc(C)c(N=C2CCCN2Cc2ccccc2)c1C#N`, the manual score was -1 (active).
Consider `CN(C)S(=O)(=O)N(CC(=O)Nc1ccc2ccccc2c1)c1ccccc1`, for which the manual score is 0.
Consider `COc1ccc(-n2c(=S)[nH]c3ccccc32)cc1`, for which the manual score is 1 (active).
